# The supplement of paper PMC12282887
# ± gives the standard deviation of the averaged measurements.
# Test system: E. coli BW25113 marRABp lux reporter
# Experiment: promoter activity interaction Z-score (Lux/OD deviation from empty-vector control); higher = stronger promoter induction by the compound
# Procedure: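 E. coli BW25113 (wild type or ΔmarA/ΔsoxS/Δrob) carrying pTU175 luxCDABE promoter reporters was grown in LB in 384-well plates at 37°C with each of 94 compounds at 4 two-fold concentrations, in biological duplicates. Luminescence and OD600 were read every 30 min for 12 h and integrated as AUC over 8 h (0-8 h WT, 1-9 h mutants). Lux AUC was divided by OD AUC; the interaction score is the residual of a Huber robust fit of each promoter against the empty-vector control, then Z-transformed per promoter.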
structure (smiles),measurement,setting,value
C/C(=C\C(=O)OCCCCCCCCC(=O)O)C[C@@H]1OC[C@H](C[C@@H]2O[C@H]2[C@@H](C)[C@H](C)O)[C@@H](O)[C@H]1O [Pseudomonic acid],promoter activity interaction Z-score,"0.25 µg/ml, genetic background: wild type",0.11 ± 0.42
same,promoter activity interaction Z-score,"0.25 µg/ml, genetic background: ΔmarA",-0.235 ± 0.012
same,promoter activity interaction Z-score,"0.25 µg/ml, genetic background: Δrob",-0.0762 ± 0.015
same,promoter activity interaction Z-score,"0.25 µg/ml, genetic background: ΔsoxS",0.0844 ± 0.02
same,promoter activity interaction Z-score,"0.5 µg/ml, genetic background: wild type",-0.132 ± 0.23
same,promoter activity interaction Z-score,"0.5 µg/ml, genetic background: ΔmarA",0.0957 ± 0.22
same,promoter activity interaction Z-score,"0.5 µg/ml, genetic background: Δrob",-0.00927 ± 0.019
same,promoter activity interaction Z-score,"0.5 µg/ml, genetic background: ΔsoxS",-0.0242 ± 0.093
same,promoter activity interaction Z-score,"1 µg/ml, genetic background: wild type",-0.169 ± 0.093
same,promoter activity interaction Z-score,"1 µg/ml, genetic background: ΔmarA",-0.155 ± 0.7
same,promoter activity interaction Z-score,"1 µg/ml, genetic background: Δrob",-0.106 ± 0.21
same,promoter activity interaction Z-score,"1 µg/ml, genetic background: ΔsoxS",-0.0673 ± 0.12
same,promoter activity interaction Z-score,"2 µg/ml, genetic background: wild type",0.422 ± 0.28
same,promoter activity interaction Z-score,"2 µg/ml, genetic background: ΔmarA",0.511 ± 0.47
same,promoter activity interaction Z-score,"2 µg/ml, genetic background: Δrob",0.235 ± 0.31
same,promoter activity interaction Z-score,"2 µg/ml, genetic background: ΔsoxS",0.341 ± 0.086
O=C(/C=C/C=C/c1ccc2c(c1)OCO2)N1CCCCC1 [Piperine],promoter activity interaction Z-score,"17.8 µg/ml, genetic background: wild type",-0.274 ± 0.019
same,promoter activity interaction Z-score,"17.8 µg/ml, genetic background: ΔmarA",-0.301 ± 0.051
same,promoter activity interaction Z-score,"17.8 µg/ml, genetic background: Δrob",-0.434 ± 0.098
same,promoter activity interaction Z-score,"17.8 µg/ml, genetic background: ΔsoxS",-0.317 ± 0.29
same,promoter activity interaction Z-score,"35.7 µg/ml, genetic background: wild type",-0.476 ± 0.17
same,promoter activity interaction Z-score,"35.7 µg/ml, genetic background: ΔmarA",-0.752 ± 0.41
same,promoter activity interaction Z-score,"35.7 µg/ml, genetic background: Δrob",-0.43 ± 0.21
same,promoter activity interaction Z-score,"35.7 µg/ml, genetic background: ΔsoxS",-0.378 ± 0.24
same,promoter activity interaction Z-score,"71.3 µg/ml, genetic background: wild type",-0.335 ± 0.037
same,promoter activity interaction Z-score,"71.3 µg/ml, genetic background: ΔmarA",-0.48 ± 0.25
same,promoter activity interaction Z-score,"71.3 µg/ml, genetic background: Δrob",-0.399 ± 0.2
same,promoter activity interaction Z-score,"71.3 µg/ml, genetic background: ΔsoxS",-0.463 ± 0.46
same,promoter activity interaction Z-score,"142.7 µg/ml, genetic background: wild type",-0.425 ± 0.28
same,promoter activity interaction Z-score,"142.7 µg/ml, genetic background: ΔmarA",-0.375 ± 0.13
same,promoter activity interaction Z-score,"142.7 µg/ml, genetic background: Δrob",-0.33 ± 0.27
same,promoter activity interaction Z-score,"142.7 µg/ml, genetic background: ΔsoxS",-0.0869 ± 0.48
CN(C)C(=O)C(CCN1CCC(O)(c2ccc(Cl)cc2)CC1)(c1ccccc1)c1ccccc1 [Loperamide],promoter activity interaction Z-score,"32.1 µg/ml, genetic background: wild type",-0.202 ± 0.03
same,promoter activity interaction Z-score,"32.1 µg/ml, genetic background: ΔmarA",-0.0422 ± 0.33
same,promoter activity interaction Z-score,"32.1 µg/ml, genetic background: Δrob",-0.0553 ± 0.2
same,promoter activity interaction Z-score,"32.1 µg/ml, genetic background: ΔsoxS",-0.22 ± 0.2
same,promoter activity interaction Z-score,"64.2 µg/ml, genetic background: wild type",-0.233 ± 0.17
same,promoter activity interaction Z-score,"64.2 µg/ml, genetic background: ΔmarA",0.346 ± 0.1
same,promoter activity interaction Z-score,"64.2 µg/ml, genetic background: Δrob",-0.132 ± 0.024
same,promoter activity interaction Z-score,"64.2 µg/ml, genetic background: ΔsoxS",-0.171 ± 0.18
same,promoter activity interaction Z-score,"128.4 µg/ml, genetic background: wild type",-0.314 ± 0.22
same,promoter activity interaction Z-score,"128.4 µg/ml, genetic background: ΔmarA",0.0947 ± 0.21
same,promoter activity interaction Z-score,"128.4 µg/ml, genetic background: Δrob",-0.192 ± 0.036
same,promoter activity interaction Z-score,"128.4 µg/ml, genetic background: ΔsoxS",-0.213 ± 0.17
same,promoter activity interaction Z-score,"256.8 µg/ml, genetic background: wild type",-0.0275 ± 0.19
same,promoter activity interaction Z-score,"256.8 µg/ml, genetic background: ΔmarA",0.711 ± 0.64
same,promoter activity interaction Z-score,"256.8 µg/ml, genetic background: Δrob",-0.0389 ± 0.11
same,promoter activity interaction Z-score,"256.8 µg/ml, genetic background: ΔsoxS",-0.046 ± 0.47
